PubChem BioAssay (Tox21)
Results filed as inconclusive are left out. Activity calls are given as the source filed them. Unless noted, calls follow the shape of the dose curve; as a rule, active = well fitted curve in the direction sought with a large enough effect in the repeat runs; inconclusive = weak or mixed curves; inactive = no such curve, though single readings can be large; an effect the other way counts as inactive or inconclusive.

Tests used:
[1] = qHTS assay for identifying genotoxic compounds that show differential cytotoxicity against isogenic chicken DT40 cell lines with known DNA damage response pathways - wild type cell line (AID 743012); also: nearly all actives have a fitted effect of over 60% in size; also: potency is read from the fitted curve at half-maximal effect
How it was run: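 CellTiter-Glo luminescence readout of viability in wild type DT40 cells after 40 h compound exposure at 37 C/5% CO2; 300 cells/well; reagent incubated 30 min at room temperature before reading.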

[2] = qHTS assay for identifying genotoxic compounds that show differential cytotoxicity against isogenic chicken DT40 cell lines with known DNA damage response pathways - Rev3 mutant cell line (AID 743014); also: nearly all actives have a fitted effect of over 55% in size; also: potency is read from the fitted curve at half-maximal effect
[3] = qHTS assay for identifying genotoxic compounds that show differential cytotoxicity against isogenic chicken DT40 cell lines with known DNA damage response pathways - Rad54/Ku70 mutant cell line (AID 743015); also: nearly all actives have a fitted effect of over 60% in size; also: potency is read from the fitted curve at half-maximal effect
[4] = qHTS assay to identify small molecule antagonists of the androgen receptor (AR) signaling pathway using the MDA cell line - cell viability counter screen (AID 743041; also: nearly all actives have a fitted effect of over 45% in size)
How it was run: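 Compound exposure lasted 16 h at 37C in MDA-kb2 AR-luc cells stimulated with R1881. Protease-based CellTiter-Fluor reagent was applied for the final 30 min and fluorescence measured.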

[5] = qHTS assay to identify small molecule antagonists of the thyroid receptor (TR) signaling pathway - cell viability counter screen (AID 743064); also: nearly all actives have a fitted effect of over 50% in size
How it was run: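 In rat pituitary GH3.TRE-Luc reporter cells co-exposed to compound and 1 nM T3 for 23.5 h, cytotoxicity was assessed with CellTiter-Fluor in the same wells, read by fluorescence.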

[6] = qHTS assay to identify small molecule antagonists of the thyroid receptor (TR) signaling pathway (AID 743065); also: nearly all actives have a fitted effect of over 55% in size; also: potency is read from the fitted curve at half-maximal effect; as to activity, negative = inhibition: series mostly up to about 70 µM
How it was run: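 GH3.TRE-Luc rat pituitary cells (two TREs driving luciferase) were dosed with compound, then stimulated with 1 nM T3 (final) for 23.5 h at 37 C. ONE-Glo luminescence was the read-out, with CellTiter-Fluor fluorescence as the cytotoxicity counter-screen.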

[7] = system: thyroid hormone receptor (rat, GH3 cells); test: qHTS assay to identify small molecule agonists of the thyroid receptor (TR) signaling pathway (AID 743066; calls by dose curve; also: potency is read from the fitted curve at half-maximal effect)
[8] = qHTS assay to identify small molecule antagonists of the estrogen receptor alpha (ER-alpha) signaling pathway - cell viability counter screen (AID 743074; calls by dose curve; also: nearly all actives have a fitted effect of over 45% in size)
[9] = target: Estrogen receptor (Homo sapiens) (UniProt P03372); test: qHTS assay to identify small molecule agonists of the estrogen receptor alpha (ER-alpha) signaling pathway (AID 743075; calls by dose curve)
[10] = qHTS assay to identify small molecule antagonists of the estrogen receptor alpha (ER-alpha) signaling pathway using the BG1 cell line - cell viability counter screen (AID 743081);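 also: compound given together with 17beta-estradiol as the ER stimulus; series mostly up to about 70 µM; nearly all actives have a fitted effect of over 45% in size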
[11] = target: Aromatase (Homo sapiens) (UniProt P11511); test: qHTS assay to identify aromatase inhibitors (AID 743083); also: series mostly up to about 70 µM; nearly all actives have a fitted effect of over 55% in size
[12] = qHTS assay to identify small molecule antagonists of the androgen receptor (AR) signaling pathway - cell viability counter screen (AID 743033; also: nearly all actives have a fitted effect of over 45% in size)
[13] = target: Androgen receptor (Homo sapiens) (UniProt P10275); test: qHTS assay to identify small molecule antagonists of the androgen receptor (AR) signaling pathway (AID 743035; active = well fitted inhibition curve with a large enough effect in the signal ratio in the repeat runs, not every such curve was filed as active; the % refers to the signal ratio)
How it was run: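 AR-bla HEK293 reporter cells; 4 h settle at 37C/5% CO2; compound + R1881 agonist, 16 h at 37C; LiveBLAzer B/G FRET substrate 2 h RT; fluorescence intensity read. qHTS format.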

[14] = target: Androgen receptor (Homo sapiens) (UniProt P10275); test: qHTS assay to identify small molecule agonists of the androgen receptor (AR) signaling pathway (AID 743036; active = well fitted activation curve with a large enough effect in the signal ratio in the repeat runs, with a control signal flat, not every such curve was filed as active; the % refers to the signal ratio)
How it was run: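 Cell-based FRET reporter assay: HEK293 line with a UAS-beta-lactamase construct, compounds added in DMSO, 16 h exposure at 37C, then 2 h substrate step at room temperature and fluorescence intensity read.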

[15] = target: Androgen receptor (Homo sapiens) (UniProt P10275); test: qHTS assay to identify small molecule agonists of the androgen receptor (AR) signaling pathway using the MDA cell line (AID 743040; also: nearly all actives have a fitted effect of over 20% in size)
How it was run: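 Testing was done with the MDA-kb2 AR-luc line, a human breast carcinoma stably transfected with MMTV-luciferase containing AR and GR response elements. Cells were exposed 16 h at 37C before ONE-Glo luminescence detection.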

[16] = target: Androgen receptor (Homo sapiens) (UniProt P10275); test: qHTS assay to identify small molecule antagonists of the androgen receptor (AR) signaling pathway using the MDA cell line (AID 743042; also: nearly all actives have a fitted effect of over 55% in size)
How it was run: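 MDA-kb2 breast carcinoma cells carrying MMTV-luciferase (AR/GR responsive) were co-treated with compounds and the agonist R1881 for 16 h at 37C. Inhibition read as ONE-Glo luminescence; CellTiter-Fluor fluorescence measured in parallel for cytotoxicity.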

[17] = target: Estrogen receptor (Homo sapiens) (UniProt P03372); test: qHTS assay to identify small molecule antagonists of the estrogen receptor alpha (ER-alpha) signaling pathway (AID 743069; active = well fitted curve in the direction sought with a large enough effect in the signal ratio in the repeat runs, not every such curve was filed as active; the % refers to the signal ratio)
How it was run: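 In this cell-based reporter format, GripTite HEK293 cells harbouring ER-alpha-UAS-bla were grown overnight with 2% charcoal-stripped FBS, dosed with DMSO-dissolved compounds, then challenged with 17beta-estradiol. After 18 hr at 37C, beta-lactamase activity was detected by FRET fluorescence.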

[18] = target: Estrogen receptor (Homo sapiens) (UniProt P03372); test: qHTS assay to identify small molecule agonists of the estrogen receptor alpha (ER-alpha) signaling pathway using the BG1 cell line (AID 743079); also: nearly all actives have a fitted effect of over 20% in size; also: potency is read from the fitted curve at half-maximal effect
[19] = qHTS assay to identify small molecule antagonists of the estrogen receptor alpha (ER-alpha) signaling pathway using the BG1 cell line (AID 743080; calls by dose curve;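 also: BG1 cells stimulated with 17beta-estradiol alongside compound; series mostly up to about 70 µM; nearly all actives have a fitted effect of over 25% in size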)
How it was run: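 Readout is ONE-Glo luminescence, taken 30 min at room temperature after reagent addition, preceded by a CellTiter-Fluor viability read; BG1-Luc-4E2 cells had received compound and 17beta-estradiol for 21.5 h at 37 C.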
% is scaled to controls: 0 for no effect and ±100 for the full control effect.

Sequence of Aromatase (Homo sapiens) (P11511 whole entry, looked up): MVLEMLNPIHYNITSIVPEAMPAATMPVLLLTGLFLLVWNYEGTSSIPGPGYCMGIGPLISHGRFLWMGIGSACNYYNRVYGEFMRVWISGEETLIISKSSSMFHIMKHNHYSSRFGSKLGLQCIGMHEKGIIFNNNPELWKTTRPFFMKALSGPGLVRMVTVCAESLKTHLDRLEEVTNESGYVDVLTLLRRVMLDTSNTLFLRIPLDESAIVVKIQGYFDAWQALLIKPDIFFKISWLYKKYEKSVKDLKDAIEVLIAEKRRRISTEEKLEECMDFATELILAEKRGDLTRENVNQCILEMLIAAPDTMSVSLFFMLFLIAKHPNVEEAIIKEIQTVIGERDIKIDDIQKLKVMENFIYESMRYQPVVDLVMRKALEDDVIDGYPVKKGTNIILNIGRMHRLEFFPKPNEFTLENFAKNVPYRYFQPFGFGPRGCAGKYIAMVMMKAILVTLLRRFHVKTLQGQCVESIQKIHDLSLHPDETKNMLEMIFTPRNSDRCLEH
Sequence of Estrogen receptor (Homo sapiens) (P03372 whole entry, looked up): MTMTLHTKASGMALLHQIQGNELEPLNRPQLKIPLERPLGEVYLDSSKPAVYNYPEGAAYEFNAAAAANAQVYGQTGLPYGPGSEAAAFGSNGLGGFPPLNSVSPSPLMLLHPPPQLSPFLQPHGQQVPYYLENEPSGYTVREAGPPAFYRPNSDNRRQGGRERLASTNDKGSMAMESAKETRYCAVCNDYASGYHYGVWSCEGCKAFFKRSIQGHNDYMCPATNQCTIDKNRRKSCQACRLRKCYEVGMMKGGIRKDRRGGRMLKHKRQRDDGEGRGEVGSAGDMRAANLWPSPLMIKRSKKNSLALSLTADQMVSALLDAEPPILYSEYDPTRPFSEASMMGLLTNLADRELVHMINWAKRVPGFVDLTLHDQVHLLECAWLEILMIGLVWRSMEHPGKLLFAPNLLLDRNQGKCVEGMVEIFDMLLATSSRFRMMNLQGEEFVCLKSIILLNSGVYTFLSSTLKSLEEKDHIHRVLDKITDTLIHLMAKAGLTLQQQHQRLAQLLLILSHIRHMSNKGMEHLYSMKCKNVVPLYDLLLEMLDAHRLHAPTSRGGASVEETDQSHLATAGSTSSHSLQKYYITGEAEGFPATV
Sequence of Androgen receptor (Homo sapiens) (P10275 whole entry, looked up): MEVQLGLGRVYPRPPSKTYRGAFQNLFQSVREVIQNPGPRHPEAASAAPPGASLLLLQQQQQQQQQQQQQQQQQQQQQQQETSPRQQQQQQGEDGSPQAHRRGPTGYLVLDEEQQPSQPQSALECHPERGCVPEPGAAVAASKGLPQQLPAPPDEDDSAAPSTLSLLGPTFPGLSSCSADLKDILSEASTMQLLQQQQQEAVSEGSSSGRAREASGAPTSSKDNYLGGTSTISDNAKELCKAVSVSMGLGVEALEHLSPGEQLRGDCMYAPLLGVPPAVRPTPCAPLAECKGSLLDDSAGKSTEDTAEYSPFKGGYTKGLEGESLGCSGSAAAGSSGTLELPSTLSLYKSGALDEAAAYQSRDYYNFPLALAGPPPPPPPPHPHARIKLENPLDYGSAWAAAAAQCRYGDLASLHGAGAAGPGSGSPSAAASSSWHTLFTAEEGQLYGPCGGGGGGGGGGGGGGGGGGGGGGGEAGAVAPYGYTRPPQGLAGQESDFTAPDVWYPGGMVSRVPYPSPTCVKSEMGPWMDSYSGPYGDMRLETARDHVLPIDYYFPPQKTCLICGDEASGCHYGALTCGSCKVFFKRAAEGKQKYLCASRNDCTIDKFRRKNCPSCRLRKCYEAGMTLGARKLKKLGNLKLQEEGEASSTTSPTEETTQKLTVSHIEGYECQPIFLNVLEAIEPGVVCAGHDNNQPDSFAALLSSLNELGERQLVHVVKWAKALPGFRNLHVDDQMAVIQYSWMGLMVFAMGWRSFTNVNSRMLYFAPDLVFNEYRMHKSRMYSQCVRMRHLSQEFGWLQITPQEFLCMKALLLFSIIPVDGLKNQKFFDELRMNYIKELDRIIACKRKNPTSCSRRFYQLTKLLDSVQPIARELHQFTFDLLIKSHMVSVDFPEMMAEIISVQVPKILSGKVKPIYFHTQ

C/C=C1\C(=O)C[C@H]2[C@@H]3CCC4=CC(=O)CC[C@]4(C)[C@H]3CC[C@]12C
active: Potency [1] 18.9 µM | Potency [2] 10.7 µM | Potency [3] 13.4 µM | Potency [6] 30 µM
inactive: Potency [4] | Potency [5] | Potency [7] | outcome [8] | Potency [9] | outcome [10] | Potency [11]

Cc1ccccc1C(=O)O
inactive: Potency [1] | Potency [2] | Potency [3] | outcome [12] | Potency [4] | Potency [6] | Potency [7] | outcome [8] | outcome [10] | Potency [11]

CCCCCCCCCCC1CO1 (stereo unspecified)
inactive: outcome [12] | Potency [4] | Potency [5] | Potency [6] | Potency [7] | outcome [8] | outcome [10] | Potency [11]
active: Potency [1] 61.1 µM | Potency [2] 68.6 µM

NC1CCN(c2cccc(Cl)n2)CC1
inactive: outcome [12] | Potency [13] | outcome [14] | Potency [15] | Potency [4] | outcome [16] | Potency [7] | outcome [8] | Potency [11]

c1ccc(CCCc2ccccn2)cc1
inactive: Potency [1] | Potency [2] | outcome [12] | Potency [4] | Potency [5] | Potency [6] | Potency [7] | Potency [17] | outcome [8] | Potency [9] | outcome [10] | Potency [11]

CCCCCCCCCCCCCCCCCCOCC(O)CO (stereo unspecified)
inactive: Potency [1] | Potency [2] | Potency [3] | outcome [12] | Potency [4] | outcome [8] | Potency [18] | outcome [10] | Potency [11]

CC(CCO)CCCC(C)(C)O (stereo unspecified)
active: Potency [2] 48.6 µM | Potency [7] 27.3 µM
inactive: Potency [4] | Potency [5] | Potency [6] | outcome [8] | outcome [10] | Potency [11]

C=CCOCC(O)CS(=O)(=O)O (stereo unspecified)
inactive: Potency [1] | Potency [2] | outcome [12] | Potency [4] | Potency [5] | Potency [6] | Potency [7] | Potency [17] | outcome [8] | Potency [9] | Potency [18] | Potency [19] | outcome [10] | Potency [11]

CC(C)c1cccc(O)c1
inactive: Potency [1] | Potency [2] | Potency [3] | outcome [12] | Potency [4] | Potency [6] | Potency [7] | Potency [17] | outcome [8] | Potency [9] | Potency [18] | outcome [10] | Potency [11]

Cc1onc(-c2ccccc2)c1-c1ccc(S(N)(=O)=O)cc1
inactive: Potency [2] | outcome [12] | Potency [4] | Potency [5] | Potency [6] | Potency [7] | outcome [8] | outcome [10] | Potency [11]

C=C(C)C(=O)NCCCN(C)C
inactive: Potency [2] | Potency [3] | outcome [12] | Potency [4] | Potency [5] | Potency [6] | outcome [8] | outcome [10] | Potency [11]

C1C2OC2C2C1C1CC2C2OC12 (stereo unspecified)
inactive: Potency [1] | Potency [2] | outcome [12] | Potency [4] | Potency [6] | Potency [7] | outcome [8] | outcome [10] | Potency [11]

CCCCC=O
inactive: Potency [1] | Potency [2] | Potency [3] | outcome [12] | Potency [4] | Potency [6] | Potency [7] | outcome [8] | outcome [10]

CCCCC1CCCCC(=O)O1 (stereo unspecified)
inactive: Potency [1] | Potency [2] | outcome [12] | Potency [4] | Potency [5] | Potency [6] | Potency [17] | outcome [8] | Potency [9] | Potency [18] | Potency [19] | outcome [10] | Potency [11]

C=C(C)[C@@H]1CCC2=CC(=O)C[C@@H](C)[C@]2(C)C1
inactive: Potency [1] | Potency [2] | Potency [3] | outcome [12] | Potency [4] | Potency [5] | Potency [7] | Potency [17] | outcome [8] | Potency [9] | Potency [18] | Potency [19] | outcome [10]

COc1cc(O)cc(O)c1
inactive: Potency [1] | Potency [2] | Potency [3] | outcome [12] | Potency [4] | Potency [6] | Potency [7] | outcome [8] | Potency [19] | outcome [10] | Potency [11]

CCCCCCCCC=O
inactive: Potency [1] | Potency [2] | Potency [3] | outcome [12] | Potency [6] | Potency [7] | outcome [8] | Potency [18] | outcome [10]

OCCCCCCO
inactive: Potency [1] | Potency [2] | Potency [3] | outcome [12] | Potency [4] | Potency [6] | Potency [7] | outcome [8] | outcome [10] | Potency [11]

OC/C=C/c1ccccc1
inactive: Potency [1] | Potency [2] | Potency [3] | outcome [12] | Potency [4] | Potency [6] | Potency [7] | outcome [8] | outcome [10] | Potency [11]

O=C1OC(=O)c2cc([N+](=O)[O-])ccc21
inactive: Potency [1] | Potency [2] | Potency [3] | outcome [12] | Potency [4] | Potency [6] | Potency [7] | Potency [17] | outcome [8] | Potency [9] | Potency [18] | outcome [10] | Potency [11]

Cc1ccccc1Br
inactive: Potency [1] | Potency [2] | outcome [12] | Potency [4] | Potency [5] | outcome [8] | outcome [10] | Potency [11]

COc1cc(C)cc(O)c1
inactive: Potency [1] | Potency [2] | Potency [3] | outcome [12] | Potency [4] | Potency [6] | Potency [7] | outcome [8] | outcome [10] | Potency [11]

O=C(O)C(O)[C@H](O)[C@@H](O)[C@H](O)[C@H](O)CO (stereo partly specified)
inactive: Potency [1] | Potency [2] | Potency [3] | outcome [12] | Potency [4] | Potency [6] | Potency [7] | Potency [17] | outcome [8] | Potency [9] | Potency [18] | Potency [19] | outcome [10] | Potency [11]

COc1ccc(N=[N+]([O-])c2ccc(OC)cc2)cc1
inactive: Potency [1] | Potency [2] | Potency [3] | outcome [12] | Potency [4] | Potency [5] | Potency [7] | outcome [8] | Potency [9] | outcome [10] | Potency [11]
active: Potency [18] 0.0679 µM

CC(C)=CC(=O)O
active: Potency [18] 54.5 µM
inactive: Potency [1] | Potency [3] | outcome [12] | Potency [4] | Potency [5] | Potency [6] | Potency [7] | Potency [17] | outcome [8] | Potency [9] | Potency [19] | outcome [10] | Potency [11]

N#CCN(CC#N)CCN(CC#N)CC#N
inactive: Potency [1] | Potency [2] | outcome [12] | Potency [4] | Potency [5] | Potency [6] | Potency [7] | outcome [8] | outcome [10]

O=C(O)c1ccccc1S
inactive: Potency [1] | Potency [2] | Potency [3] | outcome [12] | Potency [4] | Potency [6] | Potency [7] | Potency [17] | Potency [9] | Potency [18] | Potency [19] | Potency [11]

CCC(=O)Nc1cccc(N)c1
inactive: Potency [1] | Potency [2] | Potency [3] | outcome [12] | Potency [4] | Potency [5] | Potency [17] | outcome [8] | Potency [9] | Potency [18] | Potency [19] | outcome [10] | Potency [11]

CC(C)(O)c1ccccc1
inactive: Potency [1] | Potency [2] | Potency [3] | outcome [12] | Potency [4] | Potency [6] | Potency [7] | Potency [17] | outcome [8] | Potency [9] | Potency [18] | outcome [10] | Potency [11]

Cn1cnc2c(=O)[nH]c(N)nc21
active: Potency [3] 61.3 µM
inactive: Potency [1] | Potency [2] | outcome [12] | Potency [4] | Potency [5] | Potency [6] | Potency [7] | outcome [10] | Potency [11]

NC(=S)Nc1cccc2ccccc12
inactive: activity change, negative = cytotoxicity [1] 28.7% [at 8.52 µM] | activity, negative = cytotoxicity [2] -8.62% [at 8.53 µM] | activity change, negative = cytotoxicity [12] 0.303% [at 7.04 µM] | viability change, negative = cytotoxic [4] -0.0936% [at 8.47 µM] | activity change, negative = cytotoxic [5] -2.02% [at 8.44 µM] | activity, negative = inhibition [6] -4.6% [at 8.44 µM] | activation [7] 0.336% [at 8.08 µM] | activity, negative = cytotoxicity [8] 13.6% [at 6.72 µM] | activity change, negative = cytotoxicity [10] -0.944% [at 8.47 µM] | activity, negative = inhibition [11] 16.7% [at 8.47 µM]
